Most compounds without a hit are left out; they make up all but 5.4% or so of the library.
PP5 primary: inhibitors of human protein phosphatase 5 (PP5); inhibition, % at 6.7 µM; 320,000 tested, 0.18% active; purified PP5c, OMFP substrate fluorescence;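 active = inhibition above the campaign's mean inhibition across all tested compounds plus 3 SD, cut at about 9.5% in these data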
CSC inhib: blocks cancer stem cells | cancer stem cell-like cells viability, luminescence | inhibition, % at 7.5 µM | 300,000 tested, 1.1% active; in the data active = inhibition above about 75%; inconclusive = no clear call, values can overlap the other calls; tested in HMLE shEcad cells
Calb FLC: affects C. albicans growth with fluconazole; 300,000 tested, 0.57% active; AID 1979; growth inhibition, % (no concentration beside the values); C. albicans CaCi-2 (fluconazole-resistant clinical isolate) + fluconazole, Alamar Blue growth, 48 h;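 active = growth inhibition above about 58% in most replicates, limit read from the data, passing the limit was not always enough; inconclusive = exactly half the replicates above a set limit; inactive = most replicates below a set limit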;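 note: all wells also contain fluconazole at 8 µg/ml as a sub-toxic cotreatment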
ALR inh: blocks human ALR sulfhydryl oxidase activity; P55789; AID 485317; purified ALR, DTT oxidation, H2O2 HRP-luminol luminescence; inhibition, % (no concentration beside the values); 290,000 tested, 3.8% active;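 active = mean replicate inhibition above about 79%, with every replicate also reaching it, limit read from the data; inconclusive = only one of the two criteria met; inactive = mean below limit and not every replicate reaching it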
Target sequence (P55789 whole entry, looked up): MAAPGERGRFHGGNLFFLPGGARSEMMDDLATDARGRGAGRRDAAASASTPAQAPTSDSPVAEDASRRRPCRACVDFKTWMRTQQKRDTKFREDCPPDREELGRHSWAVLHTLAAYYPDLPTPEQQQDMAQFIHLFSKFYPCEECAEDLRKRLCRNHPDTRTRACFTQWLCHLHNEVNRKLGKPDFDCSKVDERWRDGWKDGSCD
PP1 inh: blocks human PP1-alpha phosphatase, a PP5 counter-screen. purified PP1alpha, OMFP fluorescence. inhibition, % at 6.7 µM. 320,000 tested, 0.9% active. AID 2235;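 active = inhibition above the mean inhibition of all tested compounds plus 3 SD, computed separately for each screening campaign, cut at about 15% in these data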
Target sequence (P62136 whole entry, looked up): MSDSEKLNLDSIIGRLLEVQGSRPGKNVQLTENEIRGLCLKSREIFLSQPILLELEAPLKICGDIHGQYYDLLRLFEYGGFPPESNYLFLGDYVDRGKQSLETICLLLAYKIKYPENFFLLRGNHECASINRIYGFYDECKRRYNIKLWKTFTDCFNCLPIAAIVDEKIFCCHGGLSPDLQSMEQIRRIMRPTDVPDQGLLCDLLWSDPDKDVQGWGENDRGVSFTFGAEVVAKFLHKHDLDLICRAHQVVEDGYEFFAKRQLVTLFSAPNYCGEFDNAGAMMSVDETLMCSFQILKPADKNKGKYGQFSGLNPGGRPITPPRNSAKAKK
A number is an active result; . = inactive; ? = inconclusive; / = no result shown.

SMILES	PP5 primary	CSC inhib	Calb FLC	ALR inh	PP1 inh
Cc1cc(C)cc(N(C(=O)Cn2nnc(-c3ccccc3)n2)C(C(=O)NC2CCCCC2)c2ccccn2)c1 (stereo not drawn)	.	.	.	.	.
COc1cc(-c2noc(C)c2/C=C/c2ccc(OC(C)=O)cc2)cc(OC)c1OC	.	109	.	.	.
COCCCNC(=O)c1cc2c(=O)n3cc(C)ccc3nc2nc1NCC1CCCO1 (stereo not drawn)	.	/	.	.	.
Cn1c(C(=O)O)ccc1S(=O)(=O)N1CCCCCC1	.	.	.	.	.
CC(C)CNc1ncnc2c1cnn2Cc1ccccc1Cl	.	.	.	.	.
N#CCSc1nc2sccc2c(=O)n1-c1ccccc1	.	.	.	.	.
Cc1cc(C)n(-c2nc(NCCN(C)C)c3c4c(sc3n2)CCCC4)n1	.	.	79.7	/	.
COc1ccc(N2CCN(C(=O)C3(S(=O)(=O)c4ccc(C)cc4)CC3)CC2)cc1	.	.	.	86	.
Cc1nc2sc(C(c3ccco3)N3CCN(c4ccccc4F)CC3)c(O)n2n1 (stereo not drawn)	.	.	.	.	.
COc1ccc(CNc2ccc(Cl)cc2)cc1Cn1ccnc1	.	.	.	/	.
O=[N+]([O-])c1ccc(N/N=C/c2ccc(O)c(O)c2O)c(S(=O)(=O)N2CCOCC2)c1	/	/	100	/	/
Cc1ccc(-c2cn3cccnc3n2)cc1	.	.	.	.	.
Cc1ccc2sc(N(CCCN(C)C)C(=O)c3ccc(S(=O)(=O)N4CCc5ccccc5C4)cc3)nc2c1C	.	.	.	.	15
COC(=O)c1ccc(Oc2ccc3nncn3n2)cc1	.	.	.	/	.
COc1ccc(OC)c(/C=N/N(C)c2ccccc2)c1	.	.	.	99	.
CCS(=O)(=O)N1CCC(C(=O)Nc2cc(Cl)ccc2O)CC1	.	/	.	.	.
CCN(CC(=O)Nc1ccc(OC)cc1)CC(=O)Nc1cccc(C#N)c1	.	.	.	.	.
Cc1cccc(Oc2ccc(N)cc2)c1	.	.	.	98.0	.
CN1C(=O)C(O)(CC(=O)/C=C/C=C/c2ccccc2)c2ccccc21 (stereo not drawn)	.	.	.	90	.
COc1ccc(-c2n[nH]c(=S)n2-c2ccc3c(c2)OCCO3)cc1	.	.	.	91	.
NC(=O)c1ccc(-n2c(CCC(=O)O)ccc2-c2cccs2)cc1	.	.	.	84	.
O=C(CN1CCN(S(=O)(=O)c2ccc(F)cc2)CC1)NCC1(N2CCOCC2)CCCCC1	.	/	/	/	.
COc1ccc(-c2cc(C(F)(F)F)c3c(=O)n(-c4ccccc4)[nH]c3n2)cc1	.	.	.	99	.
COc1ccc(/C(N)=N/OC(=O)c2ccc3c(c2)OCO3)cc1	.	.	.	.	.
COc1ccc2[nH]c(-c3cccc(F)c3)cc(=O)c2c1	.	76	.	.	.
SMILES	PP5 primary	CSC inhib	Calb FLC	ALR inh	PP1 inh
Cc1ccc(-c2cc(C(=O)Nc3ccncc3)c3ccccc3n2)cc1	.	.	.	/	.
C/C(NCC(C)(C)CN(C)C)=C(/C#N)C(=O)NCc1ccccc1	.	/	.	.	.
S=C(Nc1ccc2c(c1)OCCO2)Nc1ccccc1Cl	/	.	.	.	/
O=[N+]([O-])c1cccc(-c2cc(-c3cc(Br)ccc3O)[nH]n2)c1	.	97	84	.	.
COc1c(/C=C2\SC(=Nc3ccccc3Cl)NC2=O)cccc1[N+](=O)[O-]	.	.	.	.	.
C/C(=N/Nc1ccccc1C(=O)O)c1cccs1	.	.	.	95	.
CNc1cc(-n2nc(C)cc2-c2ccccc2)ncn1	.	.	.	.	.
CCN(CC)CCn1c2c(c(SCC(=O)Nc3cc(OC)cc(OC)c3)nc1=O)CCC2	.	.	.	96	.
CCOC(=O)N1CCC(NC(=O)CS(=O)Cc2nc(-c3ccc(C)cc3)oc2C)CC1 (stereo not drawn)	.	.	.	99	.
COc1cccc(NC(=O)CN(C)CC(=O)Nc2ccc3c(c2)OCO3)c1	/	.	/	.	/
Cc1nnsc1C(=O)N1CCC(CO)(Cc2ccccc2Cl)CC1	.	.	.	/	.
O=C1NC(=Nc2ccccc2Cl)S/C1=C\c1cccc([N+](=O)[O-])c1O	.	.	94.9	.	.
CCOc1ccc(N/C(SCc2cccc([N+](=O)[O-])c2)=C(/C#N)C(N)=O)cc1	.	.	.	98.9	.
CCC(=O)N1CCN(c2ccc(Cl)cc2NC(=O)c2ccc3c(c2)OCCO3)CC1	.	.	90	.	.
CC(=O)Cc1nsc(Nc2ccc(F)cc2)n1	.	.	.	/	.
O=C(CSc1nnc(-c2ccc3c(c2)OCCO3)o1)N1CCCC1	.	.	.	99	.
O=C1CC2(CCN(C(=O)COc3ccccc3)CC2)Oc2ccccc21	.	.	.	.	.
NC(=O)COC(=O)CSc1ccc2ccccc2c1	.	/	.	98.8	.
C/C(=N\NC(=O)c1ccccn1)c1ccc(Cl)cc1	.	.	.	.	.
Cc1cc(F)ccc1NS(=O)(=O)c1cccc2nsnc12	.	.	.	.	.
O=C(Cn1nc(C(F)F)cc1C(F)F)NNC(=S)Nc1ccc(F)cc1	.	.	.	.	.
CC(=O)Nc1cccc(NC(=O)CSc2nc(=O)n(CCCN3CCOCC3)c3c2CCC3)c1	.	.	.	98	.
COc1ccc(-c2nc(-c3cccc(C(F)(F)F)c3)no2)cc1OC	.	.	.	.	.
Cc1ccc(S(=O)(=O)N2CCN(C(=O)CCCN3C(=O)NC4(CCCC4)C3=O)CC2)cc1C	.	.	/	.	.
O=c1cc(N2CCCCC2)c(-c2ccccc2)nn1Cc1ccccc1	.	105	/	.	.
SMILES	PP5 primary	CSC inhib	Calb FLC	ALR inh	PP1 inh
O=C(Oc1ccc([N+](=O)[O-])cc1)C1CC(=O)N(c2ccc3c(c2)OCCO3)C1 (stereo not drawn)	/	.	/	.	/
CCOC(=O)N1CCC(NC(=O)CS(=O)Cc2nc(-c3ccc(Cl)cc3)oc2C)CC1 (stereo not drawn)	.	.	.	99	.
C=C(C)Cn1c(=O)c2c(nc3n2CCCN3Cc2ccccc2)n(C)c1=O	.	.	.	.	.
NC(=O)c1cc2cc(Cl)ccc2oc1=Nc1cccc(C(F)(F)F)c1	.	.	.	90.8	.
CCOc1c(O)ccc(C2NC(=O)N(C)C(C)=C2C(=O)OC)c1[N+](=O)[O-] (stereo not drawn)	.	.	.	88.7	.
CCc1nnc(N/N=C/c2ccc(O)c(OC)c2)n1N	.	.	.	/	.
Cc1ccnc(NC(c2cccnc2)c2ccc3cccnc3c2O)c1 (stereo not drawn)	.	.	90	.	.
COc1ccc(N(C(C)=O)S(=O)(=O)c2cccs2)cc1	.	.	.	.	.
C=COC(=O)CSc1snc(SCC(=O)OC)c1C#N	.	.	.	99	.
Cc1ccc(OCC(=O)Nc2ccc3c(c2)OCO3)c([N+](=O)[O-])n1	.	.	.	.	.
CCc1ccccc1NC(=O)CC1CS(=O)(=O)CC1CC(=O)Nc1ccccc1CC (stereo not drawn)	.	/	.	.	.
